Reference: PubChem BioAssay
Activity calls are given as the source filed them.

Key:
[1] = tested on: Human papillomavirus type 1a protein E7 (residues 44-93); assay: HPV1a E7 fragment binders on microarrays, primary screen, biochemical, small-molecule microarray, residues 44-93, 635 nm fluorescence (AID 1108); conditions: small-molecule microarray binding, fluorescence 635 nm; higher = more signal;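 further: E7 fragment applied at 1 µg/mL in TBST for 1 h at 4 C; score combines spot fluorescence with its signal to noise ratio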
[2] = modulators of HCV replicon luciferase signal, primary screen, HCV replication inhibitor project, Huh7 cells, luciferase reporter (AID 1109); conditions: 48 h, higher = more signal;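 further: huh7 hepatoma cells harbouring a luciferase neomycin HCV replicon reporter; luciferase luminescence as measure of HCV replicon replication; test concentration not given here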
[3] = target: Left-right determination factor 2 (Homo sapiens) (UniProt O00292); assay: LEFTY2 binders on small-molecule microarrays, primary screen, biochemical, small-molecule microarray, 635 nm fluorescence scan (AID 1110); conditions: LEFTY2 binding, higher = more signal
[4] = target: Calmodulin-1 (Homo sapiens) (UniProt P0DP23); assay: CALM1 binders on microarrays, EGTA buffer, profiling panel, biochemical, small-molecule microarray, Cy5-labelled CALM1 (AID 1111); conditions: Cy5-CALM1 binding fluorescence, higher = more signal;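 further: labelled calmodulin applied in Tris saline Tween buffer holding calcium plus EGTA and DTT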
[5] = target: Calmodulin-1 (Homo sapiens) (UniProt P0DP23); assay: calcium-bound CALM1 binders on microarrays, profiling panel, artefact control for SMM control-protein annotation, biochemical, small-molecule microarray, Cy5-labelled CALM1, plus calcium (AID 1112); conditions: Cy5-CALM1 binding fluorescence, higher = more signal;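 further: score merges spot fluorescence with signal to noise from triplicate slides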
[6] = small-molecule microarray binders of probe aWnt5a, primary screen, biochemical, biotinylated probe, 635/667 nm fluorescence (AID 1113); conditions: higher = more signal;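 further: score merges 667 nm fluorescence intensity with signal-to-noise per printed feature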
[7] = small-molecule microarray binders of probe aShh, primary screen, biochemical, biotinylated probe, 635/667 nm fluorescence (AID 1114); conditions: higher = more signal;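 further: probe is biotin-labelled aShh protein from a stem cell growth factor screen; measures binding of labelled protein to compounds printed on the slide; score merges feature fluorescence at 667 nm with signal-to-noise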
[8] = small-molecule microarray binders of probe aNog, primary screen, biochemical, biotinylated probe, 635/667 nm fluorescence (AID 1115); conditions: higher = more signal;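 further: probe is biotinylated aNog protein used at 0.15 µg/mL for 1 h at 4 C; z-score combines 667 nm fluorescence of each spot with its signal to noise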
[9] = target: Torsin-1A-interacting protein 1 (Homo sapiens) (UniProt Q5JTV8); assay: LAP1 binders from COS7 cell lysate, primary screen, small-molecule microarray, 635/667 nm fluorescence (AID 1116); conditions: COS7-hLAP1 lysate binding, 635 nm fluorescence, higher = more signal
[10] = target: Alpha-bungarotoxin (Bungarus multicinctus) (UniProt P60615); assay: alpha-bungarotoxin binders on microarray, profiling panel, artefact control for SMM control protein annotation, biochemical, small-molecule microarray, Alexa647 label, 635/667 nm fluorescence (AID 1117); conditions: alpha-BTX-A647 binding fluorescence, higher = more signal
Albumin (Bos taurus) = Albumin (Bos taurus) (UniProt P02769); assay: bovine serum albumin binders on microarray, profiling panel, artefact control for SMM control protein annotation, biochemical, small-molecule microarray, Alexa647 label, 635/667 nm fluorescence (AID 1118); conditions: BSA-A647 binding, fluorescence 635 nm, higher = more signal;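 further: score merges 667 nm emission intensity and signal-to-noise per printed compound spot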
[11] = small-molecule microarray binders of probe aXIP, primary screen, biochemical, NeuroSMM set, 635/667 nm fluorescence (AID 1119); conditions: higher = more signal, called active from +8 up or from −8 down;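 further: probe is the protein aXip251-270 applied at 1 µg/mL to compound-printed slides; binding of probe to printed compounds measured as 667 nm fluorescence plus signal to noise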
[12] = small-molecule binders of probe aNOTCH3, primary screen, biochemical, small-molecule microarray, 635/667 nm fluorescence (AID 1120); conditions: higher = more signal;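 further: probe is a biotin-tagged antibody raised against NOTCH3 rather than NOTCH3 protein; score merges spot fluorescence near 667 nm with spot signal to noise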
[13] = small-molecule binders of probe aNOTCH2, primary screen, biochemical, small-molecule microarray, 635/667 nm fluorescence (AID 1121); conditions: higher = more signal;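 further: score merges feature fluorescence read at 667 nm with its signal to noise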
[14] = target: Carbonic anhydrase 2 (Homo sapiens) (UniProt P00918); assay: CAII small-molecule binders, profiling panel, biochemical, small-molecule microarray, Alexa647-labelled CAII (AID 1122); conditions: CAII-A647 binding fluorescence, higher = more signal
[15] = COS7 lysate on small-molecule microarray, probe aHis, 635 nm (AID 1123); conditions: COS7 cell lysate, fluorescence, higher = more signal;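 further: z-score combines 667nm fluorescence intensity with signal-to-noise per printed compound spot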
[16] = compound binding in COS7 lysate, probe aLAP1, primary screen, cell lysate, small-molecule microarray (AID 1124); conditions: probe aLAP1, fluorescence, higher = more signal;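 further: lysate comes from COS7 cells expressing LAP1 and is applied at 0.3 µg/mL; score merges spot fluorescence near 667 nm with signal-to-noise over triplicate slides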
Sam68 (KHDRBS1) = assay: Sam68 small-molecule binders, primary screen, biochemical, small-molecule microarray, 635 nm fluorescence (AID 1125); conditions: small-molecule microarray binding, higher = more signal;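 further: score merges 667 nm channel intensity with signal to noise over triplicate slides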
[17] = tested on: Chordin-like protein 2 (CHRDL2); assay: CHRDL2 small-molecule binders, primary screen, biochemical, small-molecule microarray, 635 nm fluorescence (AID 1126); conditions: small-molecule microarray binding, fluorescence 635 nm; higher = more signal;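 further: printed compound slides probed with Chrdl2 protein at 4 µg/mL for 1 h at 4 C; score merges 667 nm emission intensity with signal to noise over three replicate slides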
[18] = target: Concanavalin-A (Canavalia ensiformis) (UniProt P02866); assay: ConA small-molecule binders, primary screen, artefact control for SMM control protein annotation, biochemical, small-molecule microarray, Alexa647 label, 635 nm (AID 1127); conditions: ConA-A647 binding fluorescence, higher = more signal;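 further: z combines 667 nm emission intensity with signal-to-noise across three replicate slides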
Concanavalin-A (Canavalia ensiformis), sequence (P02866 whole entry, looked up): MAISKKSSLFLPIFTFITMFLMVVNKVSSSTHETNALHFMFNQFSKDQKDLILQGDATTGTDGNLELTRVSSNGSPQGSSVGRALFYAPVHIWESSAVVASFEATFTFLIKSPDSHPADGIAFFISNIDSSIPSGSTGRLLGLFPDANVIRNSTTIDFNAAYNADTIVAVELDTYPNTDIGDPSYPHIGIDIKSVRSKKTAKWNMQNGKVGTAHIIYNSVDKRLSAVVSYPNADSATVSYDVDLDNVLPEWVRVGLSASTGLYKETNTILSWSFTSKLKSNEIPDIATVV

Torsin-1A-interacting protein 1 (Homo sapiens), sequence (Q5JTV8 whole entry, looked up): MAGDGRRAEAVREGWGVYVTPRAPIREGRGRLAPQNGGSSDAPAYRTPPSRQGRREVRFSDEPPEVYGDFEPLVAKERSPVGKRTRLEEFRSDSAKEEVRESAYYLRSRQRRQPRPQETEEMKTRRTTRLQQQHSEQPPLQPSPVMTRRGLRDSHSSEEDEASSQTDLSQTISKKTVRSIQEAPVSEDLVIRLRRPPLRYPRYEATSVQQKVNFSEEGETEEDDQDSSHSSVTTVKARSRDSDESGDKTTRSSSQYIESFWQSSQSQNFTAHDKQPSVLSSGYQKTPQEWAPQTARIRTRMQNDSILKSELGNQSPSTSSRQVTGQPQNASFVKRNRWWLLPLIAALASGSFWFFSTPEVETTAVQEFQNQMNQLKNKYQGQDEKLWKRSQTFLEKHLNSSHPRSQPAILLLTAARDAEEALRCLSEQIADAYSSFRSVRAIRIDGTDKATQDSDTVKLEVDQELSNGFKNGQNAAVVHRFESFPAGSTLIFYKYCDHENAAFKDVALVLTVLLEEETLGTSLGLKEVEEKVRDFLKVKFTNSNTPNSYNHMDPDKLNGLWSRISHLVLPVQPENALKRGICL
Left-right determination factor 2 (Homo sapiens), sequence (O00292 whole entry, looked up): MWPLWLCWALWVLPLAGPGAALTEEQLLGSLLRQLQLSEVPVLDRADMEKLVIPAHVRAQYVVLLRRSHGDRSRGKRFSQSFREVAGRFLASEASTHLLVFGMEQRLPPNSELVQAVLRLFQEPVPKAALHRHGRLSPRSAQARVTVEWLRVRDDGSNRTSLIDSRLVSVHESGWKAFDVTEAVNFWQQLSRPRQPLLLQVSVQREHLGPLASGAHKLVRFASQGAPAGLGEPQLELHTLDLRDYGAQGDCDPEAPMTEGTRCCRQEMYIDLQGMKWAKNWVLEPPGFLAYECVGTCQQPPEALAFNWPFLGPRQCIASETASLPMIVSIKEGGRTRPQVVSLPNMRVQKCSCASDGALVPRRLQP
Albumin (Bos taurus), sequence (P02769 whole entry, looked up): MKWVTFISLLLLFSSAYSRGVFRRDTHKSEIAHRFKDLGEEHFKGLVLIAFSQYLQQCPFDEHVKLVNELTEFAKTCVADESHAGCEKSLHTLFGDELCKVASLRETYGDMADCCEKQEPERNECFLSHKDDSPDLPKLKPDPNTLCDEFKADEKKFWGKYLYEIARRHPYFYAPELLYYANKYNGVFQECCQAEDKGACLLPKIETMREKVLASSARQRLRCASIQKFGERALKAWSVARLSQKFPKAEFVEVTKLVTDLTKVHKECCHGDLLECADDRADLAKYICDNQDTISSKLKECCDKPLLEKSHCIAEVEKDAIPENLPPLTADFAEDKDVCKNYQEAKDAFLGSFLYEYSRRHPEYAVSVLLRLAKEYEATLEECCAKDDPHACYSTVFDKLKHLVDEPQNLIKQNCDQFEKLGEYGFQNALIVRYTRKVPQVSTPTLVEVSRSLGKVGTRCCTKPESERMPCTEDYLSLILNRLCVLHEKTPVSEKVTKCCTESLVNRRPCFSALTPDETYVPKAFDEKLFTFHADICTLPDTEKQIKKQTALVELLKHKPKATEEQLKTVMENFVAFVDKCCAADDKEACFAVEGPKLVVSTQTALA
Alpha-bungarotoxin (Bungarus multicinctus), sequence (P60615 whole entry, looked up): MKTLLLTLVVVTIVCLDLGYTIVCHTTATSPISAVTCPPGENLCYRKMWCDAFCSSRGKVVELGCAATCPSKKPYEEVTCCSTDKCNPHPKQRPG

SMILES | composite z-score [1] | z-score [2] | composite z-score [3] | composite z-score [4] | composite z-score [5] | composite z-score [6] | composite z-score [7] | composite z-score [8] | composite z-score [9] | composite z-score [10] | composite z-score (Albumin (Bos taurus)) | composite Z-score [11] | composite z-score [12] | composite z-score [13] | composite z-score [14] | composite z-score [15] | composite z-score [16] | composite z-score (Sam68 (KHDRBS1)) | composite z-score [17] | composite z-score [18]
COCCCNC(=O)[C@@]1(Sc2ccc(C)cc2)CC(=O)N(Cc2ccccc2)[C@@H]1c1ccc(CO)cc1 | 0.0655 | -1.29 | -0.993 | -0.488 | -0.58 | -0.0221 | -0.0324 | 0.336 | -0.36 | -0.941 | 0.146 | 0.201 (inactive) | -0.689 | -0.134 | 0.534 | 2.54 | 0.378 | 0.0145 | -0.21 | -0.668
NC(=O)[C@]1(Cc2ccccc2)N=C(c2ccc(OCCCO)cc2)O[C@@H]1c1ccccc1 | 1.33 | -0.772 | -1.02 | 1.35 | 0.744 | -0.0398 | 0.409 | 1.42 | 1.51 | 1.23 | 0.532 | 0.702 (inactive) | 0.106 | 0.0959 | 0.865 | 2.53 | 0.583 | 0.827 | -0.0464 | 0.587
CCCCCCC#C[Si](O[C@H](c1ccccc1)c1cn([C@H](C)c2ccccc2)nn1)(C(C)C)C(C)C | 0.444 | -1.57 | 0.434 | -0.193 | -0.455 | 0.0317 | -0.138 | -0.139 | -0.0802 | -0.0777 | 0.672 | 0.282 (inactive) | 0.155 | -0.0843 | -0.0858 | 0.19 | -0.164 | 0.729 | 0.267 | 0.809
O=C1OCC=C[C@H]2OC34C=CCN(c5ccc6ccccc6c5)C(=O)[C@H]3N(CCO)C(=O)[C@@H]4[C@@H]12 (stereo not given in full) | -0.589 | -0.727 | -1.99 | -0.245 | 0.716 | -0.152 | 0.191 | 0.0721 | -0.831 | -0.74 | -0.855 | 0.138 (inactive) | -0.172 | -0.115 | 0.804 | 0.174 | -0.532 | -0.873 | -2.08 | -0.681
CN1C(=O)C2C=CC(C(O)C3=C[C@H]4C[C@@H](C3)C4(C)C)N(Nc3ccc([N+](=O)[O-])cc3[N+](=O)[O-])C2C1=O (stereo not given in full) | 1.41 | -0.474 | 0.258 | 1.72 | 0.616 | 0.0194 | 0.223 | 0.836 | 0.975 | 1.51 | 0.909 | 1.09 (inactive) | 0.289 | 0.186 | 0.722 | 2.38 | 0.805 | 1.12 | 0.51 | 1.16
CC(C)[Si]1(C(C)C)O[C@@H](c2ccccc2)c2cc(-c3ccc(-c4ccc(Cl)c(Cl)c4)o3)nc(CCc3ccccc3)c21 | 0.0027 | -2.07 | -1.32 | -0.411 | 0.873 | -0.152 | 0.0141 | -0.0118 | -0.193 | -1.17 | -1.24 | 0.0953 (inactive) | -0.226 | -0.148 | 0.287 | 0.143 | 0.312 | -0.141 | -1.59 | -1.04
